Laboratory results as given in the supplement of paper PMC11732987, “Enantioselective OTUD7B fragment discovery through chemoproteomics screening and high-throughput optimisation” (Communications Chemistry, 2025).

Columns and labels:
Assay in all cases: log2 ratio of Biotin-Ahx-Ub-VS probe labelling (fragment/DMSO); higher = less target engagement (more negative = stronger competition), active = hit call of the paper (q ≤ 0.05, log2 ratio ≤ -1)
Details in all cases: compound concentration: 200 uM; treatment time: 3 h
[1] = target: USP9X (UniProt Q93008)
How it was run: (§1)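 HEK293T lysate (495 µg per sample, in Tris/CHAPS/IGEPAL buffer with protease inhibitors) was treated in triplicate with fragment at 200 µM or with DMSO for 3 h. It was then treated with Biotin-Ahx-Ub-VS (0.5 µM final) for 1 h. Labelled DUBs were NeutrAvidin-enriched, digested with LysC and trypsin, and run by diaPASEF LC-MS/MS. Spectronaut label-free quantities were global-median-normalised. Values are average log2 ratios fragment/DMSO by unpaired t-test, using proteins with ≥2 unique peptides.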

[2] = target: UniProt O00487
UniProt O00487, sequence (O00487 whole entry): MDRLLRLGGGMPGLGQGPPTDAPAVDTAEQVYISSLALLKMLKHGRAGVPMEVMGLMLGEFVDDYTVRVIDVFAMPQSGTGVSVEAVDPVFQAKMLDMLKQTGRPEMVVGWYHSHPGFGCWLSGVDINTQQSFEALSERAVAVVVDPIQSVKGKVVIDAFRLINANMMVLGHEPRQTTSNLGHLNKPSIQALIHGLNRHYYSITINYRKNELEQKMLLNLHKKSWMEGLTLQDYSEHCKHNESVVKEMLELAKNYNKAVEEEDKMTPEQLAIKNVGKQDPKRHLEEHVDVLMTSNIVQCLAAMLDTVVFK
How it was run: as §1

[3] = target: UniProt O00507
UniProt O00507, sequence (O00507 whole entry): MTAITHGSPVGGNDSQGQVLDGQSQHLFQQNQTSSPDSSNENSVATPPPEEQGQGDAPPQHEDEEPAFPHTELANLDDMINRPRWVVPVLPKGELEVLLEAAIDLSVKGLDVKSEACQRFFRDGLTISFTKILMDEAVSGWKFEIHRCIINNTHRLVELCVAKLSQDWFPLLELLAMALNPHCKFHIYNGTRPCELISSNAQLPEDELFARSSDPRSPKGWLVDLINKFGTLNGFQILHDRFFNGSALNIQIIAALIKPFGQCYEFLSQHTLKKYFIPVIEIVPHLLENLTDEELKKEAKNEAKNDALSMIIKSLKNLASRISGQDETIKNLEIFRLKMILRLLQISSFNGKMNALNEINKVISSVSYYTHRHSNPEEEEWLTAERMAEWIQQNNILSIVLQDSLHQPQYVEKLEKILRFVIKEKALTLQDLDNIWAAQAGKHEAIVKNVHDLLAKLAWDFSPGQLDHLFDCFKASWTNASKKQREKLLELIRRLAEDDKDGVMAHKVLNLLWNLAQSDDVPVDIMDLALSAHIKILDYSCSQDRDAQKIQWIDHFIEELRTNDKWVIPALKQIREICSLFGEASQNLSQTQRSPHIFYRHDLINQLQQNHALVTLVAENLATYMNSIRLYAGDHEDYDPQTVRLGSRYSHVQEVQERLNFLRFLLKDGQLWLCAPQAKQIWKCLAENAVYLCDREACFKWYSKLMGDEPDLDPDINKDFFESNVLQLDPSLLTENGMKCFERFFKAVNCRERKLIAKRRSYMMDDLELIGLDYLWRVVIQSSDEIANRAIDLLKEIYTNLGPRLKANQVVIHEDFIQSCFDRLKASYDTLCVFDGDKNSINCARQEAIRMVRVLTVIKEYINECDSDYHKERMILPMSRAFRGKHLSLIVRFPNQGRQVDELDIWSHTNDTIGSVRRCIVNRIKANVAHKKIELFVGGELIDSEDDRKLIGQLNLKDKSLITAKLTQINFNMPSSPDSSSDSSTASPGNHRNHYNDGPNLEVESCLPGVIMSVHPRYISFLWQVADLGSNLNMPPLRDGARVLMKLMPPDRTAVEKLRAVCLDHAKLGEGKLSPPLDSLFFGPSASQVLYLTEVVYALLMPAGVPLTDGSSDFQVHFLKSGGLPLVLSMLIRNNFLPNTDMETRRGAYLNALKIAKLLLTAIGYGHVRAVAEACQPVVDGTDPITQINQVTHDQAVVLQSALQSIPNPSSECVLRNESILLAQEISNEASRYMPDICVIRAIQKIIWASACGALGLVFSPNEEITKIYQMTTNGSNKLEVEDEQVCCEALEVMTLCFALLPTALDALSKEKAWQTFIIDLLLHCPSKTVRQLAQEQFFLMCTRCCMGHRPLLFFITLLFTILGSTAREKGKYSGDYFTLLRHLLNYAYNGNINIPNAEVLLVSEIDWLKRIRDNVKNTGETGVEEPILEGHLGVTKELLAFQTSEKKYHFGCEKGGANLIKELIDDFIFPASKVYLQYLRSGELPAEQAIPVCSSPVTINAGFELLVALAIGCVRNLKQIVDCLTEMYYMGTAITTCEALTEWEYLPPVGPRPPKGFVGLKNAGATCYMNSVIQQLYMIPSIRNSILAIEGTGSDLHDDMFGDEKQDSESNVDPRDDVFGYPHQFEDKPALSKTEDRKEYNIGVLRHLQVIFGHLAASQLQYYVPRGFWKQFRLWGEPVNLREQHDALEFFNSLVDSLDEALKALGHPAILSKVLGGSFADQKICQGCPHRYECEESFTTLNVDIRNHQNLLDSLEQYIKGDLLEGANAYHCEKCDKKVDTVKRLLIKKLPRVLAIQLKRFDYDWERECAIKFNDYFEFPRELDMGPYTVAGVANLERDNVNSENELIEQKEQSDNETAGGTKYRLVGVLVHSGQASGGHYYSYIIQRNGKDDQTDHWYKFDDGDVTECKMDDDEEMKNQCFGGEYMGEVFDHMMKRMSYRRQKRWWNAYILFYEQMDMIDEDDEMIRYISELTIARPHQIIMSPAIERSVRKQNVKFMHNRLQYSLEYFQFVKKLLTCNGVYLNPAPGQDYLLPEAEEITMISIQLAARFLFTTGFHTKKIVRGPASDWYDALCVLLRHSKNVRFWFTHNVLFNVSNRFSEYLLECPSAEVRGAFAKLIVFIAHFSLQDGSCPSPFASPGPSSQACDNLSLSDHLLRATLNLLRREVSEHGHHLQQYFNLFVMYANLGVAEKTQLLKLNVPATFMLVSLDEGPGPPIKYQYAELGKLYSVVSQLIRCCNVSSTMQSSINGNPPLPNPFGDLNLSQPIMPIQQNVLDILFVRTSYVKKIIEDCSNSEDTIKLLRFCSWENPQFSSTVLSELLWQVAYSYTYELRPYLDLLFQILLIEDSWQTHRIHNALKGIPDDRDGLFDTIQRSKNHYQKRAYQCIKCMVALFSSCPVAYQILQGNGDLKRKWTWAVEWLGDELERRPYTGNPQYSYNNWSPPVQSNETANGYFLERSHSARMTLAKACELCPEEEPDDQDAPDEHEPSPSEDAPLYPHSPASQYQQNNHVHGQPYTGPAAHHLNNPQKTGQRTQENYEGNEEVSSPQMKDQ
How it was run: as §1

[4] = target: UniProt P51784
UniProt P51784, sequence (P51784 whole entry): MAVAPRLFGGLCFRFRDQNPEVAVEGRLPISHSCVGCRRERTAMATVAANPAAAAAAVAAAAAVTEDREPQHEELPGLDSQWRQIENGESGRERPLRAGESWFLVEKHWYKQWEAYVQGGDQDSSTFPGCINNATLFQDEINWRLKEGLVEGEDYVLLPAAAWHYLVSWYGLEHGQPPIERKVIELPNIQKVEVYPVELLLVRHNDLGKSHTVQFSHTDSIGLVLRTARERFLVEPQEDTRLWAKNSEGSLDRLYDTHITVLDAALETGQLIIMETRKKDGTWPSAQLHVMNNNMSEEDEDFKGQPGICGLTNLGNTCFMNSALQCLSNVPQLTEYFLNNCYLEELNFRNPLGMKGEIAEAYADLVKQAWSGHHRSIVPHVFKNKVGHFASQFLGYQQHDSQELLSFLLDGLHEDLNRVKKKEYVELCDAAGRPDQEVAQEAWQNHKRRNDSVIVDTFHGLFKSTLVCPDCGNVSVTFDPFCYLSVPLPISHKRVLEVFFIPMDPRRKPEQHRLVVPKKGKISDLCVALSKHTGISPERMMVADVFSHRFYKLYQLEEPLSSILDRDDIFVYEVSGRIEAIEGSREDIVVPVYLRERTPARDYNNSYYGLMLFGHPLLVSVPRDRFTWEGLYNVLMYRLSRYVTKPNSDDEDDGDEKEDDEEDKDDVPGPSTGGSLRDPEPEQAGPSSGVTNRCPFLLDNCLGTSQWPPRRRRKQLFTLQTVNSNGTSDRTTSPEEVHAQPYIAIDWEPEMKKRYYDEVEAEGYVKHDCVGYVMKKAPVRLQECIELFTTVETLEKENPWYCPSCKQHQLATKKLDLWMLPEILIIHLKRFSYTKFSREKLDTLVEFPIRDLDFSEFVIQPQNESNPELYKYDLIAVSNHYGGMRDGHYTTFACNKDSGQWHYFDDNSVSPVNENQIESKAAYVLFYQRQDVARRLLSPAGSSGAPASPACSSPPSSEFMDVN
How it was run: as §1

[5] = target: T1, UniProt Q5T2D3
T1 sequence (whole entry): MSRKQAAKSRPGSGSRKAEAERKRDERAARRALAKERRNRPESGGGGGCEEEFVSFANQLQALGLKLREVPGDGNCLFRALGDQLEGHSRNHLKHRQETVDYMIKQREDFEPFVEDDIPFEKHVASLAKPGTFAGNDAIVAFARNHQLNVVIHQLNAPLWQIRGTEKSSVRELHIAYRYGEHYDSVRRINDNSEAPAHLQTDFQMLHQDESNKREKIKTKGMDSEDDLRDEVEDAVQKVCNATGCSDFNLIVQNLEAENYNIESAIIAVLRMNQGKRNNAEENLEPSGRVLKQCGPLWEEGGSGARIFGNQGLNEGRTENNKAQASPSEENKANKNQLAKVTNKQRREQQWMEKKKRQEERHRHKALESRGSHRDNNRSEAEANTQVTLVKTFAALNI
How it was run: as §1

[6] = target: T2, UniProt Q8TE49
T2 sequence (whole entry): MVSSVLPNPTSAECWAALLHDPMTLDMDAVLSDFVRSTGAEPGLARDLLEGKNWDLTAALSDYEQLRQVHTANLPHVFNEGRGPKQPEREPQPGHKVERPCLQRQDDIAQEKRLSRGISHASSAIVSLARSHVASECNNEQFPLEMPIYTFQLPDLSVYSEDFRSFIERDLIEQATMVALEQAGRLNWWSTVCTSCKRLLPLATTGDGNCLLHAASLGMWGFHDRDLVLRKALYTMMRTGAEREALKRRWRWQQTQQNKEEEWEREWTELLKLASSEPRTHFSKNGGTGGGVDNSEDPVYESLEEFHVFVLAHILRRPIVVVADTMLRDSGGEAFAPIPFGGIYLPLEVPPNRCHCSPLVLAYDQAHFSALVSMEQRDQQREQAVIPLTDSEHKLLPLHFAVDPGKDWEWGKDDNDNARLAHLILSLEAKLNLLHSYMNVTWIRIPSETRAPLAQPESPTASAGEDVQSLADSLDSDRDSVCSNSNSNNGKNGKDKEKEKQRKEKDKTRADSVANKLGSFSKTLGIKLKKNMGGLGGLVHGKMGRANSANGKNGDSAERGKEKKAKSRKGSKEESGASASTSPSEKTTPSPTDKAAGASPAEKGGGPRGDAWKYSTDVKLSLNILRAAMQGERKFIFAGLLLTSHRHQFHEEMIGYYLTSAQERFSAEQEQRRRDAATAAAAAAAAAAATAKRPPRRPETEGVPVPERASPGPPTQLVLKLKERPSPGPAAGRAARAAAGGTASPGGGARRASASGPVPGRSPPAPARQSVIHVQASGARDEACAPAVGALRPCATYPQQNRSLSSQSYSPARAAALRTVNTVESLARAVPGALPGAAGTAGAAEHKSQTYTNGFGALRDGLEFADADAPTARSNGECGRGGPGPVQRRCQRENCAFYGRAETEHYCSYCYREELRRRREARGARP
How it was run: as §1

[7] = target: T3, UniProt Q9P2H5
T3 sequence (whole entry): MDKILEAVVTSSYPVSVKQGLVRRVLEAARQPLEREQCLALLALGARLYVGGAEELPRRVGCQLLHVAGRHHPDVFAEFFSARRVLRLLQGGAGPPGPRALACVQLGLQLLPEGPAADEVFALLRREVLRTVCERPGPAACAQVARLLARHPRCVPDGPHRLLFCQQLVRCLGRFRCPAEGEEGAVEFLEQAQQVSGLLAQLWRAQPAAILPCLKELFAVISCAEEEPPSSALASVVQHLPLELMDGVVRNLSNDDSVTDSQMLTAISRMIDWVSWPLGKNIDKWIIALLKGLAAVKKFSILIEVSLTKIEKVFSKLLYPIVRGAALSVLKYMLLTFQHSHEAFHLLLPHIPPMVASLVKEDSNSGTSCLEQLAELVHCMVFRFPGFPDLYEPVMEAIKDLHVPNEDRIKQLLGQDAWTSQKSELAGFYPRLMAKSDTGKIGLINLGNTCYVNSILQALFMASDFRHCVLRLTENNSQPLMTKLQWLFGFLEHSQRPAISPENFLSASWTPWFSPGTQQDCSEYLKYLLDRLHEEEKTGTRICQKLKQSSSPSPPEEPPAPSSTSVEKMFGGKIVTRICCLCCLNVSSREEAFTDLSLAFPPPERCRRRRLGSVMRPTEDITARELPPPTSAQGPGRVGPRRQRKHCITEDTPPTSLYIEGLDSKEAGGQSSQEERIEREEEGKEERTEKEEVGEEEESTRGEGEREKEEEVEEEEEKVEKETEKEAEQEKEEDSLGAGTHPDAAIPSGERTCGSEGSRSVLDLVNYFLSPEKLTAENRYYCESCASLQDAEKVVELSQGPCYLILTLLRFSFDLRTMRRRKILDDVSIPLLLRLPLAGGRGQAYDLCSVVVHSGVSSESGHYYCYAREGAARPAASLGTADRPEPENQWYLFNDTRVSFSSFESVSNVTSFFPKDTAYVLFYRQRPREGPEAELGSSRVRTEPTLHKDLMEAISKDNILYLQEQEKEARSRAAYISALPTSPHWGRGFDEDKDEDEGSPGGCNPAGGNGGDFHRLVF
How it was run: as §1

[8] = target: T4, UniProt Q9UGI0
T4 sequence (whole entry): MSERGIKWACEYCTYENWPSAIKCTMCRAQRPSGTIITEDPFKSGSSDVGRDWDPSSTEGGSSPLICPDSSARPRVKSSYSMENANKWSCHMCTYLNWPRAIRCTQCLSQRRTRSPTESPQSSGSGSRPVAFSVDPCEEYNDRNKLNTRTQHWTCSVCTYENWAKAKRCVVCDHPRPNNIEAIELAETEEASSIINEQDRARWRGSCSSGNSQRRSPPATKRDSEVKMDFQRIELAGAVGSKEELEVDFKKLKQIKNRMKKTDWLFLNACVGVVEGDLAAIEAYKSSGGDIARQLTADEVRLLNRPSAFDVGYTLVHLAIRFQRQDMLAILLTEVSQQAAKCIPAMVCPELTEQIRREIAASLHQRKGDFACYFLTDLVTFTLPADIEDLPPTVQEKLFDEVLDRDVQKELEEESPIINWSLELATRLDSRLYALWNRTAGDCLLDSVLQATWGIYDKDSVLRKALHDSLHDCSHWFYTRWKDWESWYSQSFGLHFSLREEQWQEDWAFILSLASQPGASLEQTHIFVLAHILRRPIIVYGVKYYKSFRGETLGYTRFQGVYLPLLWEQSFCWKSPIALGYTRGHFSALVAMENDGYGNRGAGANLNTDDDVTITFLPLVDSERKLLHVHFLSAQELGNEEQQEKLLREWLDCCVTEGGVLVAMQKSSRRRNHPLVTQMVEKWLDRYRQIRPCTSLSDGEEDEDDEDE
How it was run: as §1

[9] = target: T5, YOD1 (UniProt Q5VVQ6)
T5 sequence (whole entry): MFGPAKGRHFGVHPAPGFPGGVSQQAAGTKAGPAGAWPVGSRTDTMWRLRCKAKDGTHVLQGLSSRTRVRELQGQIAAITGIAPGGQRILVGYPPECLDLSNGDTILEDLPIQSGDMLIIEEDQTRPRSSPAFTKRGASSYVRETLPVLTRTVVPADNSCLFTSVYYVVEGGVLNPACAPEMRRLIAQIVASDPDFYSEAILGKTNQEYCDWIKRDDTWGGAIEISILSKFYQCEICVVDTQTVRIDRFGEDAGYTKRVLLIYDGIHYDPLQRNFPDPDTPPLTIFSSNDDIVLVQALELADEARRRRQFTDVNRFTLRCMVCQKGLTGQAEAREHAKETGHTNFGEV
How it was run: as §1

Measured: log2 ratio of Biotin-Ahx-Ub-VS probe labelling

Cn1cc(CN(Cc2ccc(Cl)cc2)C(=O)CCl)cn1
inactive: [1] -0.441 | [2] 0.0261 | [3] -0.606 | [4] -0.11 | [5] 0.147 | [6] -0.82 | [7] -0.065 | [8] -0.327 | [9] -0.0228
